Most compounds without a hit are left out; they make up all but 9.4% or so of the library.
AMA1 RON2 block: disrupts binding of P. falciparum AMA1 to RON2; Potency, µM (highest dose often 58.2 µM), most hits filed as inhibitors; 0.2% of 360,000 active; AlphaScreen AMA1-biotinylated RON2 peptide binding; also: nearly all actives have a fitted effect of over 45% in size
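AMA1 (3D7) with his tag at 25 nM final met compounds first, then biotinylated RON2 peptide at 25 nM; detection used donor plus acceptor beads, 10 µg/mL apiece, read by AlphaScreen after 30 min at room temperature.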
SARS PLP yeast: SARS-CoV PLP inhibition in yeast; Potency, µM (top dose mostly 32.9 µM), most hits filed as activators; 0.19% of 330,000 active; S. cerevisiae expressing SARS-CoV PLpro, growth rescue; calls by dose curve; also: nearly all actives have a fitted effect of over 55% in size
Pf growth 48h: P. falciparum growth inhibition at 48 hours (one generation) | P. falciparum luciferase growth in erythrocytes, 48 h | 5.9% of 310,000 active | Potency, µM (doses to about 28.7 µM), hits mostly inhibitors
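Compounds are pin-transferred into medium, infected erythrocytes (2% hematocrit, 0.1% parasitemia final) are added, and plates sit one parasite generation at 37 C in 5% CO2. Detection reagent is then added and luminescence measured.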
Pf growth 96h: P. falciparum growth inhibition at 96 hour, primary screen for plastid delayed-death inhibitors; P. falciparum luciferase reporter growth, 96 h; Potency, µM (top dose mostly 28.7 µM), most hits filed as inhibitors; 6.9% of 320,000 active
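Readout is luminescence from an integrated firefly luciferase in P. falciparum. Red cells, 2% hematocrit and 0.05% parasitemia final, were cultured with compound through two parasite generations (96 hours) at 37 C, 5% CO2.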
Each line names hits and unclear results; the compound was inactive in the other large screens. Unless noted, calls follow the shape of the dose curve; as a rule, active = well fitted curve in the direction sought with a large enough effect; inconclusive = small, poorly fitted or top-dose-only effect, or another doubt; inactive = no such curve, though single readings can be large; an effect the other way counts as inactive or inconclusive.

CCN(CCCNC(=O)CNC(=O)c1nn(-c2ccc(OC)c(OC)c2)c(=O)c2ccccc12)c1ccccc1	Pf growth 48h 12µM, Pf growth 96h inconclusive
CN1CCN(CCCNC(=O)c2ccc3c(c2)N(Cc2ccc(F)cc2)CCS3)CC1	Pf growth 48h inconclusive, Pf growth 96h 10.4µM
O=C(NCc1ccc2c(c1)OCO2)c1ccncc1	SARS PLP yeast 16µM (no result: Pf growth 48h)
c1ccc(-c2nc(-c3ccccn3)nc(-c3ccccn3)n2)nc1	Pf growth 48h inconclusive, Pf growth 96h inconclusive
O=C(NCCN1CCC(n2c(=O)[nH]c3ccccc32)CC1)c1ccc(F)cc1	none (no result: SARS PLP yeast, Pf growth 48h, Pf growth 96h)
CC(=O)Nc1ccc(S(=O)(=O)n2nc(C)cc2C)cc1	Pf growth 96h 0.93µM
C/C=C\C=C\C(=O)N1CC2(CC(c3cccc(NC(=O)COc4ccc(Cl)cc4)c3)=NO2)C[C@H]1C(N)=O (stereo partly drawn)	Pf growth 48h 13µM, Pf growth 96h 10µM
COc1cccc(CN2CCNC(=O)C2CC(=O)NCCn2ccc3ccccc32)c1OC (stereo not drawn)	Pf growth 48h 11.7µM, Pf growth 96h inconclusive
COC(=O)[C@]1(C)CCC[C@@]2(C)C3CC[C@]4(OC(C)=O)C[C@@]3(CCC21)CC4=O (stereo partly drawn)	Pf growth 48h inconclusive, Pf growth 96h inconclusive
O=C(C1CC1)N1CCC(c2nc(-c3ccc(S(=O)(=O)N4CCCC4)cc3)no2)CC1	Pf growth 96h inconclusive (no result: Pf growth 48h)
COCCn1nnnc1C(c1ccc(OC)cc1OC)N1CCN(c2ccccc2)CC1 (stereo not drawn)	Pf growth 96h inconclusive
CC(C)C(NS(=O)(=O)c1cccc2nsnc12)C(=O)NC1CCCCC1 (stereo not drawn)	Pf growth 96h 10µM
CCOc1ccc2c(c1)[N+](C)(C)C(C)(C)C=C2C	Pf growth 48h 1.17µM
CCOCCCn1c(SCC(=O)N2CCOCC2)nc2ccccc2c1=O	Pf growth 96h inconclusive
CCN(CC)CCNC(=O)Cn1cnc2sc(C)c(S(=O)(=O)N3CCC(C)CC3)c2c1=O	Pf growth 96h inconclusive
Cc1csc(N(C(=O)c2cccc(S(=O)(=O)N(C)C)c2)c2ccccc2)n1	Pf growth 96h 8.3µM
CCOc1ccc2nc(SCC(=O)NCc3ccco3)sc2c1	AMA1 RON2 block inconclusive, Pf growth 48h 8.3µM
O=C(CCn1c(=O)c2cccn2c2cccnc21)N1CCN(c2cccc(Cl)c2)CC1	Pf growth 48h 9.28µM, Pf growth 96h inconclusive
CCc1noc(C)c1C(=O)Nc1cc(Cl)ccc1N1CCCC1	Pf growth 96h inconclusive
COc1cccc(CN(C(=O)c2ccccc2Br)C2CCS(=O)(=O)C2)c1 (stereo not drawn)	Pf growth 96h inconclusive
COc1ccc2nc(SCC(=O)NCC3CCCO3)c(C#N)cc2c1 (stereo not drawn)	Pf growth 96h 2.1µM
CC(=O)Nc1ccc(NC(=O)c2ccc(COc3ccc(C)cc3)o2)cc1	Pf growth 96h 9.28µM
COc1ccc(-c2cc(C)no2)cc1S(=O)(=O)NCc1cccc(C)c1	Pf growth 48h inconclusive
COC(=O)c1cc(-c2ccc(Br)cc2)c2c(=O)n(C)c(=O)n(C)c2n1	Pf growth 96h 5.9µM
Cc1ccn2c(=O)nc(SCC(=O)N3N=C(c4cccs4)CC3c3ccc(F)cc3)nc2c1 (stereo not drawn)	Pf growth 48h inconclusive, Pf growth 96h 4.7µM
CCc1ccccc1Nc1nc(-c2cccnc2)cs1	Pf growth 48h 11.7µM, Pf growth 96h 9.28µM
CC(=O)OC1(C)CC(C)C(=O)C(C(O)CC2CC(=O)NC(=O)C2)C1 (stereo not drawn)	none (no result: SARS PLP yeast, Pf growth 48h, Pf growth 96h)
Cc1ccc(C)c(Cc2c(C)nc3c(C(=O)NCc4ccc5c(c4)OCO5)cnn3c2C)c1	Pf growth 96h 10µM (no result: AMA1 RON2 block, Pf growth 48h)
O=C(Nc1cccc(S(=O)(=O)N2CCOCC2)c1)C1CCCC1	Pf growth 48h inconclusive
C/C(CCc1ccc2c(c1)OCO2)=N\NC(=O)c1ccc(C)cc1C	none
CCN(CC)CCCNc1nc(SC)nc2sc3c(c12)CCN(C)C3	Pf growth 48h inconclusive, Pf growth 96h inconclusive (no result: AMA1 RON2 block)
COc1ccc(NC(=O)CSc2nnc(C3CCCCC3)n2N)cc1OC	none
CCN(CC)c1nc(N2CCOCC2)c(C#N)c2c1CN(C)CC2	Pf growth 48h inconclusive, Pf growth 96h 10µM
Oc1ccccc1N=N/C(=N/Nc1ccccc1O)c1ccccc1	Pf growth 48h 4.15µM, Pf growth 96h 8.28µM
CC(C)OP(=O)(O)NC(=O)c1ccccc1	none
CCN(CC1COc2ccccc2O1)C(=O)c1ccc(Cl)c(S(=O)(=O)N2CC(C)OC(C)C2)c1 (stereo not drawn)	Pf growth 48h inconclusive
Cc1cc(C)n2cc(CSCc3ccccc3)nc2n1	Pf growth 96h inconclusive
COc1ccc(NC(=S)NC(NC(C)=O)C(Cl)(Cl)Cl)c([N+](=O)[O-])c1 (stereo not drawn)	Pf growth 96h inconclusive
Cc1ccc(OCc2cc(C(=O)NCc3ccc(OC(F)(F)F)cc3)no2)cn1	none
COc1ccc(-c2noc(C3CCCN(S(=O)(=O)c4ccc(C)c(Cl)c4)C3)n2)cc1OC (stereo not drawn)	Pf growth 96h inconclusive
Cc1cccc2c1NC(=O)C21OCC(CO)([N+](=O)[O-])CO1 (stereo not drawn)	Pf growth 96h 2.6µM
COc1ccc(NC(=O)CSCC(=O)Nc2ccc(S(=O)(=O)N3CCCC3)cc2)cc1	none
O=C(CSc1nc2ccc(Cl)cc2[nH]1)c1c[nH]c2ccccc12	none
COc1ccc(N(C)S(=O)(=O)c2cccc(C(=O)Nc3ccc(OC)nc3)c2)cc1	Pf growth 96h inconclusive (no result: AMA1 RON2 block)
CC(=O)c1cccc(N(C(=O)CS(=O)CC(=O)Nc2ccc(F)cc2)C(C(=O)NC2CCCCC2)c2ccc(C)o2)c1 (stereo not drawn)	Pf growth 48h inconclusive, Pf growth 96h 4.15µM
CCOc1ccccc1Nc1cc(C)nc2ccccc12	none (no result: SARS PLP yeast, Pf growth 48h, Pf growth 96h)
CCCCCOc1ccc(Br)cc1/C(C)=N/NC1=NCCN1	Pf growth 48h 5.2µM, Pf growth 96h inconclusive
COc1cc(-c2nc3n(c(=O)c2C#N)CCS3)cc(OC)c1OC	Pf growth 48h inconclusive, Pf growth 96h 0.657µM
Cn1c(=O)oc2cc(S(=O)(=O)N3CCC(C(=O)NCC4COc5ccccc5O4)CC3)ccc21 (stereo not drawn)	none (no result: Pf growth 48h)
CCOC(=O)c1c(C)[nH]c(C)c1S(=O)(=O)N(C)CC(=O)Nc1cccc(F)c1	none
Cc1ccc2c(c1)NC(C(C)(C)C)CO2 (stereo not drawn)	none
Cc1nn(-c2ccccc2)c2nc(-c3ccncc3)cc(C(=O)NCc3ccco3)c12	Pf growth 48h 3.7µM, Pf growth 96h 10.4µM
C1CCN=C(Nc2nn[nH]n2)CC1	none (no result: Pf growth 96h)
COc1ccccc1/C=C1\SC(=S)N(CCC(=O)N2CCN(C)CC2)C1=O	AMA1 RON2 block inconclusive, Pf growth 48h 12µM
CCOC(=O)c1c(C(=O)OCC)c(C)n(CCc2ccccc2)c1C	Pf growth 48h inconclusive, Pf growth 96h 9.3µM
S=C(Nc1ccc(Cl)cc1)NC1CC2CCCC(C1)N2C1CC1 (stereo not drawn)	Pf growth 48h 10µM, Pf growth 96h 10µM
O=C(COn1nnc2ccc(C(F)(F)F)cc21)Nc1nnc(-c2ccccc2)o1	Pf growth 96h inconclusive

Screens: PubChem, National Center for Advancing Translational Sciences (NCATS)
